# From PubChem BioAssay (NCATS)
# Values joined by “and” are separate entries in the source; they are usually repeats but may differ in a detail not shown here. Identical values can stand only once. Results filed as inconclusive are left out. A call without a number means that no potency is given here. Active and inactive are the calls of the source. The call rests on the fitted dose curve; in most records, active means well fitted inhibition curve with a large enough effect; inconclusive means small, poorly fitted or top-dose-only effect; inactive means flat fitted curve, though single readings scatter.
# Tested on: Zika virus NS2B-NS3 protease (linked construct)
# Test: Confirmatory screen NINDS AMC qHTS for Zika virus inhibitors (AID 1347152)
# Conditions: Purified linked NS2B-NS3, AMC substrate fluorescence; series mostly up to 56.6 µM
# Procedure, shortened: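 IC50s from 4-parameter Hill fits of percent inhibition, based on AMC fluorescence gain (340/450 nm) over 15 min with 10 microM Bz-Nle-KRR-AMC. Enzyme: 1 nM linked NS2B-NS3 in Tris-HCl pH 8.0; 15-min compound preincubation.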
# Further: nearly all actives have a fitted effect of over 70% in size.
# Potency means the concentration at half of the fitted maximal effect.
row,SMILES,Potency
1,CCCc1nc(C)c2c(=O)[nH]c(-c3cc(S(=O)(=O)N4CCN(CC)CC4)ccc3OCC)nn12,inactive
2,O=C(O)c1cn(C2CC2)c2cc(N3CCNCC3)c(F)cc2c1=O,24.1 µM (active)
3,CCn1cc(C(=O)O)c(=O)c2cc(F)c(N3CCNCC3)cc21,27.1 µM (active)
4,O=C(O)c1ccc(-n2nc(-c3ccccc3O)nc2-c2ccccc2O)cc1,inactive
5,COc1c(N2CCNC(C)C2)c(F)cc2c(=O)c(C(=O)O)cn(C3CC3)c12 (stereo unspecified),27.1 µM (active) and 30.4 µM (active)
6,OCc1ccc(-c2nn(Cc3ccccc3)c3ccccc23)o1,24.1 µM (active)
7,Nc1nc(N)c2nc(CNc3ccc(C(=O)NC(CCC(=O)O)C(=O)O)cc3)cnc2n1 (stereo unspecified),27.1 µM (active)
8,CNC1CCCN(c2c(F)cc3c(=O)c(C(=O)O)cn(C4CC4)c3c2OC)C1 (stereo unspecified),27.1 µM (active)

# Tested on: Zika virus NS2B-NS3 protease (unlinked complex)
# Test: Confirmatory screen GU AMC qHTS for Zika virus inhibitors (AID 1347153)
# Conditions: Recombinant NS2B-NS3 protease, AMC substrate fluorescence; series mostly up to 57.1 µM
# Excerpt: Assay Submitters (PI): Avindra Nath, Ph.D., National Institute of Neurological Disorders and Stroke (NINDS), Bethesda, MD Radhakrishnan Padmanabhan, Ph.D., Georgetown University (GU), Washington D.C. Zika Virus causes congenital defects, including microcephaly and is associated with Guillain-Barre syndrome, eningoencephalitis and myelitis in infected adult. […] Using a target-based approach, we hope to establish a screening paradigm to uncover novel, cell-active NS2B-NS3 protease (Zika Virus) specific inhibitors from NCATS' collection of small molecules using qHTS. […] Active compounds in the primary screen are re-acquired and re-screened to confirm NS2B-NS3 protease inhibition. Early Translation Branch (ETB) National Center for Advancing Translational Sciences (NCATS), Rockville, MD National Institute of Health (NIH), Bethesda, Maryland
# Materials: Padmanabhan lab provided the NS2B hydrophilic domain and NS3 protease domain in a noncovalent complex used for the unlinked assay. Control compound aprotinin is obtained from Thermo Scientific (#78432; Waltham, Massachusetts). NS2B-NS3 AMC substrate (Bz-Nle-Lys-Arg-Arg-AMC; Nle-KRR-AMC) purchased from Bachem (#I-1995; Torrance, CA). Ac-VKTGKR-AMC purchased from Genscript or Bachem, Ac-FAAGKR-AMC purchased from Genscript, Ac-GLVKRR-AMC purchased from Genscript, Ac-LKKR-AMC purchased from Genscript. GU AMC unlinked NS2B-NS3 protease qHTS protocol: Briefly, 3 microL of Zika virus unlinked NS2B-NS3 protease (25 nM for linked final concentration), in assay buffer (10 mM Tris-HCl pH 8.0 with 0.01% Tween 20) was dispensed into a 1,536-well solid-bottom black plate (Greiner Bio One, Monroe, NC). Twenty-three nL of compounds (final concentration range 7.28 nM to 114 microM) or control Aprotinin (final concentration range 3.47 nM to 114 microM) were transferred via Wako Pin-tool (Wako Automation, Richmond, VA). Samples were incubated (room temperature, protected from light) for 15 minutes followed by a 1 microL AMC substrate addition of (final concentration of 10 microM; Km = 18.3 µM). Plates were then read immediately on a ViewLux High-throughput CCD imager (PerkinElmer, Waltham, MA) equipped with standard UV fluorescence optics (340(30) nm excitation, 450(20) nm emission) then incubated (room temperature, protected from light) for 15 minutes (~20% conversion). The change in fluorescence intensity over the 15-minute reaction period was normalized against no-inhibitor and no-enzyme controls and the resulting percent inhibition data were fitted to a 4-parameter Hill equation. Aprotinin was used as the intraplate control.
row,SMILES,Potency
1,CCCc1nc(C)c2c(=O)[nH]c(-c3cc(S(=O)(=O)N4CCN(CC)CC4)ccc3OCC)nn12,inactive
2,O=C(O)c1ccc(-n2nc(-c3ccccc3O)nc2-c2ccccc2O)cc1,inactive
3,OCc1ccc(-c2nn(Cc3ccccc3)c3ccccc23)o1,24.1 µM (active)
4,CNC1CCCN(c2c(F)cc3c(=O)c(C(=O)O)cn(C4CC4)c3c2OC)C1 (stereo unspecified),inactive

# Tested on: Zika virus NS2B-NS3 protease
# Test: Primary screen GU AMC qHTS for Zika virus inhibitors (AID 1347154)
# Conditions: Zika NS2B-NS3 unlinked protease, AMC fluorogenic substrate; series mostly up to 54.1 µM
# Procedure, shortened: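 Unlinked Zika NS2B hydrophilic domain–NS3 protease complex at 25 nM in 10 mM Tris-HCl pH 8.0, 0.01% Tween 20, with an AMC peptide substrate. Fluorescence change (340/450 nm) over 15 min at room temperature, normalized to controls, fitted to 4-parameter Hill.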
row,SMILES,Potency
1,CCN(CC)CCn1c(=O)c(Cc2ccc(OC)cc2)nc2ccccc21,inactive
2,Cc1cc(NS(=O)(=O)c2ccc(N)cc2)no1,inactive
3,CNC(=O)c1cc(Oc2ccc(NC(=O)Nc3ccc(Cl)c(C(F)(F)F)c3)cc2)ccn1,inactive
4,CCN(CC)CC#CCOC(=O)C(O)(c1ccccc1)C1CCCCC1 (stereo unspecified),inactive
5,CC(=O)[C@H]1CC[C@H]2[C@@H]3CC=C4C[C@@H](O)CC[C@]4(C)[C@H]3CC[C@]12C,inactive
6,O=C(O)c1cc(=O)[nH]c(=O)[nH]1,inactive
7,NC(=O)c1ccc2[nH]ccc2c1,inactive
8,CC1=NN(c2ccccc2)C(=O)C1,inactive
9,O=C(O)C1CCCN(CCC=C(c2ccccc2)c2ccccc2)C1 (stereo unspecified),inactive
10,COc1ccc(-c2ccc3cc(C(=O)O)ccc3c2)cc1C12CC3CC(CC(C3)C1)C2,inactive
11,O=S(=O)(O)CCS,inactive
12,Cc1ccc(S(=O)(=O)N[C@@H](Cc2ccccc2)C(=O)CCl)cc1,inactive
13,NC(=O)c1cccnc1,inactive
14,CCN1CCCC1CNC(=O)c1cc(S(N)(=O)=O)ccc1OC (stereo unspecified),inactive
15,O=c1cc(O)c(Cl)c[nH]1,inactive
16,CC(C)(Sc1cc(C(C)(C)C)c(O)c(C(C)(C)C)c1)Sc1cc(C(C)(C)C)c(O)c(C(C)(C)C)c1,inactive
17,O=C(O)c1ccc(-n2nc(-c3ccccc3O)nc2-c2ccccc2O)cc1,inactive

row,SMILES,Potency
1,C[C@@H]1C[C@H]2[C@@H]3CCC4=CC(=O)C=C[C@]4(C)[C@@]3(Cl)[C@@H](O)C[C@]2(C)[C@@]1(OC(=O)c1ccco1)C(=O)CCl,inactive
2,COC(=O)Nc1nc2ccc(C(=O)c3ccccc3)cc2[nH]1,inactive
3,CCCCS(=N)(=O)CCC(N)C(=O)O (stereo unspecified),inactive
4,COc1c(N2CCNC(C)C2)c(F)cc2c(=O)c(C(=O)O)cn(C3CC3)c12 (stereo unspecified),16.1 µM (active) and 24.1 µM (active)
5,CC(=O)[C@H]1CC[C@H]2[C@@H]3CCC4=CC(=O)CC[C@]4(C)[C@H]3CC[C@]12C,inactive
6,OCc1ccc(-c2nn(Cc3ccccc3)c3ccccc23)o1,30.4 µM (active)
7,N[C@@H](C(=O)N[C@@H]1C(=O)N2C(C(=O)O)=C(Cl)CS[C@H]12)c1ccccc1,inactive
8,Nc1nc(N)c2nc(CNc3ccc(C(=O)NC(CCC(=O)O)C(=O)O)cc3)cnc2n1 (stereo unspecified),21.5 µM (active)
9,Oc1c(Cl)cc(Cl)c2cccnc12,inactive
10,NC(=O)c1cccc(N)c1,inactive
11,CNC1CCCN(c2c(F)cc3c(=O)c(C(=O)O)cn(C4CC4)c3c2OC)C1 (stereo unspecified),25.6 µM (active)
12,N[C@@H](Cc1ccc(O)c(O)c1)C(=O)O,27.1 µM (active)
13,CCOC(=O)c1ccc(C#Cc2ccc3c(c2)C(C)(C)CCS3)nc1,31.6 µM (active) and 21.5 µM (active)
14,CC1=C(C(=O)O)N2C(=O)[C@@H](NC(=O)C(N)c3ccccc3)[C@H]2SC1 (stereo partly specified),inactive
15,CN(CCOc1ccc(CC2SC(=O)NC2=O)cc1)c1ccccn1 (stereo unspecified),inactive
16,O=C(O)c1cccnc1,inactive
17,Nc1nc(N)nc(-c2cc(Cl)ccc2Cl)n1,inactive
